The campaign covered roughly 44,000 compounds. About 30 (0.07%) were called active. Roughly 1% stayed inconclusive and do not appear here. Cut-off read from the data, not from the text of the source: active = inhibition above about 54% (passing the limit was not always enough); inconclusive = no clear call, values can overlap the other calls. The full list was thinned out, with actives kept by preference.
These compounds were tested against Histone-lysine N-methyltransferase NSD2 (Homo sapiens) (UniProt O96028) (assay: NSD2 histone methyltransferase activity blockers – biochemical, plate reader, single point, primary screen (AID 624260;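 note: inhibitors reduce the monomethyl H3K36 fluorescence signal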)). Conditions: NSD2-SET H3K36me1 DELFIA fluorescence, at 12.5 µM, stronger effect = higher value.
Sequence of Histone-lysine N-methyltransferase NSD2 (Homo sapiens) (O96028 whole entry, looked up): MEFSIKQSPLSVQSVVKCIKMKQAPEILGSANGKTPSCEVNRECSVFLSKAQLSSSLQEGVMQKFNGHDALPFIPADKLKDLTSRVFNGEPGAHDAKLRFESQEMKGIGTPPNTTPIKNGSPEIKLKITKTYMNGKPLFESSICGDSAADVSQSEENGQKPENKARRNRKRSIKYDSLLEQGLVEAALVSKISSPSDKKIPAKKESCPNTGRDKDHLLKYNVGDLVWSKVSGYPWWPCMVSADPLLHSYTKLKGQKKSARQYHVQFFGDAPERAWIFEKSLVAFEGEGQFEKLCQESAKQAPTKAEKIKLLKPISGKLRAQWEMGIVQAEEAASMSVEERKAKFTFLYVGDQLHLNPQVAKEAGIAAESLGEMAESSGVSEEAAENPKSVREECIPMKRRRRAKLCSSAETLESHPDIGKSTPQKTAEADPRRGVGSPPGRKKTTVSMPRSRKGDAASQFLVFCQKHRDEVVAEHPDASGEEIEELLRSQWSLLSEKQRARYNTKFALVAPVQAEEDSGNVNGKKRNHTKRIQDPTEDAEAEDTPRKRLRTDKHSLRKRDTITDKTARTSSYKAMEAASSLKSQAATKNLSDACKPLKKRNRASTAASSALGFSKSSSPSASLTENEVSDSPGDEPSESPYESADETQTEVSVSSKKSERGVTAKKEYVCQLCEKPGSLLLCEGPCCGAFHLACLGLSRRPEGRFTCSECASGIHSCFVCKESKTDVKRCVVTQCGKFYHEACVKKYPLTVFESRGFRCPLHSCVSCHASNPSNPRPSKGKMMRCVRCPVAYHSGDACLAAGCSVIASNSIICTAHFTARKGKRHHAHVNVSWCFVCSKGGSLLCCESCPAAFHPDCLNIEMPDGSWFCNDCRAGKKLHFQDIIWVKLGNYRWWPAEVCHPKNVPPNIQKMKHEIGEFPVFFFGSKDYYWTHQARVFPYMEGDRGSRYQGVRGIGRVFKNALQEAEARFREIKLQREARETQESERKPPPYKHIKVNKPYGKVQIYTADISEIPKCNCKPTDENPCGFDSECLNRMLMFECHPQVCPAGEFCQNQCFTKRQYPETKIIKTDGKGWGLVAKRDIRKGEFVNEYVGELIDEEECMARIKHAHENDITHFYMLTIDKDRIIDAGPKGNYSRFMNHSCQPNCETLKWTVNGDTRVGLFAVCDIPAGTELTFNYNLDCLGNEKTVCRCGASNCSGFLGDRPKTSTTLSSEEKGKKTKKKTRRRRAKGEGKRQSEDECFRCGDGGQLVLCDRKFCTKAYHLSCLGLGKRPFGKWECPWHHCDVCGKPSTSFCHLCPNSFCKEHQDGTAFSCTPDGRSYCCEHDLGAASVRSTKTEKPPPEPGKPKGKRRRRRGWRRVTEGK

inhibition, inactive:
C[C@H]1CN([C@@H](C)CO)C(=O)c2cc(-c3cccc(F)c3)cnc2O[C@@H]1CN(C)C(=O)c1ccccn1 3.24%, COCC#Cc1ccc2c(c1)O[C@@H](CN(C)Cc1cccnc1)[C@@H](C)CN([C@H](C)CO)S2(=O)=O 5.56%, COCC#Cc1ccc2c(c1)O[C@H](CN(C)C(=O)CC1CC1)[C@@H](C)CN([C@@H](C)CO)S2(=O)=O 8.01%, CC(C)CC#Cc1cnc2c(c1)C(=O)N([C@@H](C)CO)C[C@H](C)[C@@H](CN(C)S(=O)(=O)c1cn(C)cn1)O2 2.14%, C/C=C/c1ccc2c(c1)O[C@H](CN(C)C(=O)Nc1ccccc1)[C@H](C)CN([C@@H](C)CO)S2(=O)=O -4.94%, COc1ccc(S(=O)(=O)N[C@@H]2C=C[C@@H](CC(=O)N3CCc4ccccc4C3)O[C@@H]2CO)cc1 3.25%, C[C@@H]1CCCCO[C@H](CN(C)C(=O)Cc2ccccc2)[C@H](C)CN([C@@H](C)CO)C(=O)c2cc(NS(=O)(=O)c3ccc(F)cc3)ccc2O1 6.79%, C[C@H](CO)N1C[C@H](C)[C@@H](CN(C)C(=O)Nc2ccccc2)Oc2ncc(C3=CCCC3)cc2C1=O -0.747%, CCC(=O)N(C)C[C@H]1Oc2cc(/C=C/c3ccccc3)ccc2S(=O)(=O)N([C@H](C)CO)C[C@@H]1C 2.05%, C[C@@H]1CN([C@@H](C)CO)C(=O)c2cc(C#Cc3ccncc3)cnc2O[C@@H]1CN(C)C(=O)CN(C)C 3.43%, C[C@H]1CN([C@@H](C)CO)C(=O)c2cc(-c3ccncc3)cnc2O[C@@H]1CN(C)C(=O)c1cccc(F)c1 -0.363%, CCCNC(=O)C[C@H]1C[C@@H]2c3cc(NC(=O)c4ccc5c(c4)OCO5)ccc3O[C@@H]2[C@@H](CO)O1 7.66%, CCCC#Cc1cnc2c(c1)C(=O)N([C@H](C)CO)C[C@H](C)[C@@H](CN(C)S(=O)(=O)c1ccccc1)O2 8.48%, COc1ccccc1CNC(=O)C[C@@H]1C[C@@H]2c3cc(NC(=O)C4CCOCC4)ccc3O[C@@H]2[C@@H](CO)O1 -2.77%, COCC#Cc1cnc2c(c1)C(=O)N([C@H](C)CO)C[C@H](C)[C@H](CN(C)C(=O)Cc1cccnc1)O2 -0.822%, O=C(C[C@@H]1C[C@@H]2c3cc(NS(=O)(=O)c4ccc(F)cc4)ccc3O[C@@H]2[C@@H](CO)O1)NCc1ccncc1 1.12%, C[C@@H]1CN([C@@H](C)CO)C(=O)c2cccc(N(C)C)c2O[C@@H]1CN(C)S(=O)(=O)c1ccccc1 2.66%, CC(=O)N(C)C[C@H]1Oc2ncc(C#CC3(O)CCCC3)cc2C(=O)N([C@@H](C)CO)C[C@@H]1C 4.16%, COCC(=O)N(C)C[C@@H]1Oc2cc(C3=CCCC3)ccc2S(=O)(=O)N([C@@H](C)CO)C[C@H]1C -2.03%, COc1ccc(NC(=O)N(C)C[C@@H]2Oc3ccc(NC(=O)Cc4cn(C)c5ccccc45)cc3CC(=O)N([C@@H](C)CO)C[C@H]2C)cc1 -6.14%, COc1ccc(NC(=O)N(C)C[C@H]2OCc3ccccc3-c3ccccc3C(=O)N([C@H](C)CO)C[C@@H]2C)cc1 -1.37%, O=C(C[C@H]1CC[C@H](NC(=O)Nc2ccc(C(F)(F)F)cc2)[C@H](CO)O1)NCCN1CCCC1 -1.99%, COc1cc(/C=N/NC(=O)c2ccc(C(=O)NO)cc2)ccc1O -2.52%, CC(C)NC(=O)N(C)C[C@@H]1Oc2ncc(C#Cc3ccncc3)cc2C(=O)N([C@@H](C)CO)C[C@@H]1C 4.8%, CNC[C@@H]1OCCCC[C@H](C)Oc2ccc(NS(=O)(=O)c3ccc(F)cc3)cc2C(=O)N([C@@H](C)CO)C[C@@H]1C -5.42%, COc1ccc(NC(=O)Nc2ccc3c(c2)C(=O)N([C@H](C)CO)C[C@@H](C)[C@H](CN(C)C(=O)Cc2ccccc2)OCCCC[C@H](C)O3)cc1 -2.17%, Cc1ccc(S(=O)(=O)N(C)C[C@@H]2Oc3ccc(NC(=O)C4CCCCC4)cc3CC(=O)N([C@@H](C)CO)C[C@H]2C)cc1 -6.23%, C[C@H](O)C#Cc1cnc2c(c1)C(=O)N([C@@H](C)CO)C[C@H](C)[C@@H](CN(C)C(=O)c1ccncc1)O2 0.0295%, C[C@@H]1CN([C@H](C)CO)C(=O)c2cc(C#Cc3ccncc3)cnc2O[C@H]1CN(C)Cc1ccncc1 6.93%, Cc1noc(C)c1NC(=O)Nc1ccc2c(c1)CC(=O)N([C@@H](C)CO)C[C@@H](C)[C@H](CN(C)Cc1ccc(Oc3ccccc3)cc1)O2 -7.73%, O=C(C[C@H]1C[C@H]2c3cc(NC(=O)Nc4ccc(F)cc4)ccc3O[C@H]2[C@H](CO)O1)NCC1CC1 5.06%, C[C@@H]1CN([C@@H](C)CO)C(=O)c2cc(C3=CCCC3)cnc2O[C@@H]1CN(C)C(=O)Cc1ccncc1 -7.1%, C[C@@H]1CN([C@H](C)CO)S(=O)(=O)c2ccc(Br)cc2O[C@@H]1CN(C)Cc1cncnc1 1.53%, C/C=C/c1cnc2c(c1)C(=O)N([C@@H](C)CO)C[C@@H](C)[C@H](CN(C)Cc1ccccc1)O2 1.34%, CN(C)C(=O)C[C@H]1C[C@H]2c3cc(NC(=O)Nc4ccccc4F)ccc3O[C@H]2[C@@H](CO)O1 2.09%, C/C=C/c1ccc2c(c1)O[C@H](CN(C)C(=O)CN(C)C)[C@H](C)CN([C@@H](C)CO)S2(=O)=O 1.3%, COc1ccccc1S(=O)(=O)N(C)C[C@@H]1Oc2cc(C#CCC3CCCC3)ccc2S(=O)(=O)N([C@H](C)CO)C[C@H]1C -16.6%, C[C@H](CO)N1C[C@H](C)[C@@H](CN(C)Cc2ccc(C(F)(F)F)cc2)Oc2ccc(NC(=O)Cn3cnnn3)cc2CC1=O -8%, C[C@@H]1CN([C@@H](C)CO)S(=O)(=O)c2ccc(Br)cc2O[C@H]1CN(C)S(=O)(=O)c1ccccc1 0.606%, C/C=C/c1ccc2c(c1)O[C@@H](CN(C)C(=O)Cc1ccccc1)[C@H](C)CN([C@@H](C)CO)S2(=O)=O 5.94%, C[C@@H]1CN([C@@H](C)CO)C(=O)Cc2cc(NS(=O)(=O)c3ccc(Cl)cc3)ccc2O[C@H]1CN(C)Cc1ccc(C(F)(F)F)cc1 -12.4%, COc1ccc(S(=O)(=O)N(C)C[C@H]2OCCCC[C@H](C)Oc3ccc(NC(=O)Nc4ccc(F)cc4)cc3C(=O)N([C@@H](C)CO)C[C@H]2C)cc1 -1.05%, CC(=O)N(C)C[C@@H]1Oc2cc(-c3cccc(F)c3)ccc2S(=O)(=O)N([C@H](C)CO)C[C@H]1C -1.69%, O=C(C[C@H]1C=C[C@H](NC(=O)CN2CCOCC2)[C@@H](CO)O1)NCc1cccc(F)c1 -94.1%, C[C@H](CO)N1C[C@H](C)[C@@H](CN(C)S(=O)(=O)c2cccc(F)c2)Oc2ncc(-c3cccc(F)c3)cc2C1=O -2.04%, C[C@H]1CN([C@@H](C)CO)C(=O)c2cc(C3=CCCCC3)cnc2O[C@H]1CN(C)Cc1ccncc1 3.39%, COc1cccc(CNC(=O)C[C@H]2CC[C@@H](NC(=O)C3CCC3)[C@@H](CO)O2)c1 2.46%, C[C@H](O)C#Cc1ccc2c(c1)O[C@@H](CN(C)C(=O)C1CC1)[C@H](C)CN([C@H](C)CO)S2(=O)=O 3.98%, C[C@@H]1CN([C@@H](C)CO)C(=O)c2cc(C#CC3CCCCC3)cnc2O[C@H]1CN(C)C(=O)Cc1ccccn1 -1.35%, COc1ccc(NC(=O)Nc2ccc3c(c2)[C@@H]2C[C@H](CC(=O)N4CCCCC4)O[C@H](CO)[C@@H]2O3)cc1 4.87%, COc1ccc(NC(=O)N(C)C[C@H]2Oc3cc(C#CCN(C)C)ccc3S(=O)(=O)N([C@@H](C)CO)C[C@@H]2C)cc1 5.29%, COc1cccc(-c2cnc3c(c2)C(=O)N([C@@H](C)CO)C[C@@H](C)[C@H](CN(C)C(=O)CN(C)C)O3)c1 8.01%, C[C@H](CO)N1C[C@H](C)[C@@H](CN(C)Cc2ccccn2)Oc2ncc(-c3cccc(F)c3)cc2C1=O 2.22%, O=C(C[C@@H]1C[C@@H]2c3cc(NC(=O)c4ccc5c(c4)OCO5)ccc3O[C@@H]2[C@@H](CO)O1)NCC1CC1 0.538%, Cc1ccc(-c2cnc3c(c2)C(=O)N([C@H](C)CO)C[C@H](C)[C@@H](CN(C)S(C)(=O)=O)O3)cc1 4.66%, O=C(C[C@H]1C[C@@H]2c3cc(NC(=O)c4cccnc4)ccc3O[C@@H]2[C@@H](CO)O1)NCc1ccccc1F -0.738%, COCC(=O)N(C)C[C@H]1Oc2ncc(-c3ccc(C)cc3)cc2C(=O)N([C@@H](C)CO)C[C@@H]1C 25.2%, COc1ccc(NC(=O)N(C)C[C@H]2Oc3ncc(C#C[C@@H](C)O)cc3C(=O)N([C@H](C)CO)C[C@H]2C)cc1 -13%, O=C(C[C@H]1C[C@H]2c3cc(NC(=O)CC4CC4)ccc3O[C@H]2[C@H](CO)O1)NCc1ccccn1 -2.07%

Reference: PubChem BioAssay AID624260 (Broad Institute, 2012)
